Assay results published in PubChem BioAssay (EPA / NIEHS).
Records with an inconclusive call do not appear. Calls of active or inactive are those of the source. The calls were made as follows, unless noted: active = hit-call score of the fitted dose curve at least 0.9, where 1 is the maximum; inactive = score below 0.9.

Experiments:
[1] = BSK_4H_Eotaxin3: BioMAP Diversity Plus: 4H Assay for Eotaxin 3 Biomarker Activity (AID 2283000); settings: primary human endothelial cells (HUVEC); actives raise or lower the signal
In short: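 HUVEC, 24 h post-dose, ELISA for Eotaxin-3/CCL26. Gain or loss of signal fitted bidirectionally vs DMSO baseline.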

[2] = molecular target: human Peroxisome Proliferator-activated Receptor delta (PPARd), PPARD (gene 5467) (UniProt Q03181); assay: ATG_PPARd_TRANS: Attagene TRANS-FACTORIAL HepG2 Assay for human Peroxisome Proliferator-activated Receptor delta (PPARd) (AID 2283002; active = hit-call score of the fitted dose curve at least 0.9, where 1 is the maximum)
human Peroxisome Proliferator-activated Receptor delta (PPARd), PPARD (gene 5467), sequence (Q03181 whole entry, looked up, the tested form may be a part): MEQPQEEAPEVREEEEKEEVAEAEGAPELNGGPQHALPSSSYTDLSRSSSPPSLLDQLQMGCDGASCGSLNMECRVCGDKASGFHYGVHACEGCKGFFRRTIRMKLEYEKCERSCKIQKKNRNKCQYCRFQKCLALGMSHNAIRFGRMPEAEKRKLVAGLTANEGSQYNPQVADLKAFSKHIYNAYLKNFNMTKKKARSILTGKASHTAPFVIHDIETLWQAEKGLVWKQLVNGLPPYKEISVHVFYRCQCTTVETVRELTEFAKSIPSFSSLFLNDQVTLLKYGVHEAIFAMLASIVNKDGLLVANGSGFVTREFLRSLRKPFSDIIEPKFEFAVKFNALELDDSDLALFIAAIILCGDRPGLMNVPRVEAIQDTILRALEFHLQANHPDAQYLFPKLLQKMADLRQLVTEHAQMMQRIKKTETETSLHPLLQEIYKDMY
In short: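 Read-out: reporter mRNA induction, quantified by fluorescent RT-PCR products resolved by capillary electrophoresis. Human HepG2 liver cells carried transiently transfected Gal4-UAS reporter constructs with chimeric NR-Gal4 fusions. Cells were dosed for 24 h; DMSO served as baseline.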

[3] = read-out: Intercellular Adhesion Molecule 1 (ICAM1), ICAM1 (gene 3383); assay: BSK_3C_ICAM1: BioMAP Diversity Plus: 3C Assay for Intercellular Adhesion Molecule 1 (ICAM1) Biomarker Activity (AID 2283003); settings: primary human endothelial cells (HUVEC); actives raise or lower the signal
In short: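 Using DMSO as baseline, bidirectional curve fitting was applied to ICAM-1 ELISA signals from HUVEC in the 3C system, measured 24 h after compound addition.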

[4] = BSK_3C_Proliferation: Cell Proliferation Assessment in the BioMAP Diversity Plus: 3C Assay (AID 2283006); settings: primary human endothelial cells (HUVEC);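 as to AC50: potency may reflect either rise or fall in cell number versus DMSO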
In short: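 Measured here: sulforhodamine B (0.1%) staining of TCA-fixed sub-confluent umbilical vein endothelial cultures 48 h post-dosing, absorbance 560 nm. DMSO served as negative control and baseline; both signal gain and loss were modelled.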

[5] = molecular target: human RAR-related Orphan Receptor beta (RORb), RORB (gene 6096) (UniProt Q92753); assay: ATG_RORb_TRANS: Attagene TRANS-FACTORIAL HepG2 Assay for human RAR-related Orphan Receptor beta (RORb) (AID 2283010; active = hit-call score of the fitted dose curve at least 0.9, where 1 is the maximum)
human RAR-related Orphan Receptor beta (RORb), RORB (gene 6096), sequence (Q92753 whole entry, looked up, the tested form may be a part): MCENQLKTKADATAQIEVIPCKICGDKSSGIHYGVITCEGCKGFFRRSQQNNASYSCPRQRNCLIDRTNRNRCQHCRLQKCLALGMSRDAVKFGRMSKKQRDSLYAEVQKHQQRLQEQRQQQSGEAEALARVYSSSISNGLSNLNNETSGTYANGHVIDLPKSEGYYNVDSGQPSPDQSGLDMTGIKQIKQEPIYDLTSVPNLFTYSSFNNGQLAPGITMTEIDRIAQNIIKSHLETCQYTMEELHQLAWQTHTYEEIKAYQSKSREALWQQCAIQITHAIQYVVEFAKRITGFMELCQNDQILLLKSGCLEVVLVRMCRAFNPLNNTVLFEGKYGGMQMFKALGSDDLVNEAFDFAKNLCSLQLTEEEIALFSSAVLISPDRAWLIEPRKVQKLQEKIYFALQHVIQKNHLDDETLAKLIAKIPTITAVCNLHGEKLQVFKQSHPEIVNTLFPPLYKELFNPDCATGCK
In short: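 Multiplexed transcription-factor reporter assay: HepG2 cells transiently carrying NR-Gal4/GAL4-UAS constructs, 24 h treatment, mRNA quantified by RT-PCR plus capillary electrophoresis fluorescence; activity scored as induction over DMSO.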

[6] = molecular target: human RAR-related Orphan Receptor gamma (RORg), RORC (gene 6097) (UniProt P51449); assay: ATG_RORg_TRANS: Attagene TRANS-FACTORIAL HepG2 Assay for human RAR-related Orphan Receptor gamma (RORg) (AID 2283011; active = hit-call score of the fitted dose curve at least 0.9, where 1 is the maximum)
human RAR-related Orphan Receptor gamma (RORg), RORC (gene 6097), sequence (P51449 whole entry, looked up, the tested form may be a part): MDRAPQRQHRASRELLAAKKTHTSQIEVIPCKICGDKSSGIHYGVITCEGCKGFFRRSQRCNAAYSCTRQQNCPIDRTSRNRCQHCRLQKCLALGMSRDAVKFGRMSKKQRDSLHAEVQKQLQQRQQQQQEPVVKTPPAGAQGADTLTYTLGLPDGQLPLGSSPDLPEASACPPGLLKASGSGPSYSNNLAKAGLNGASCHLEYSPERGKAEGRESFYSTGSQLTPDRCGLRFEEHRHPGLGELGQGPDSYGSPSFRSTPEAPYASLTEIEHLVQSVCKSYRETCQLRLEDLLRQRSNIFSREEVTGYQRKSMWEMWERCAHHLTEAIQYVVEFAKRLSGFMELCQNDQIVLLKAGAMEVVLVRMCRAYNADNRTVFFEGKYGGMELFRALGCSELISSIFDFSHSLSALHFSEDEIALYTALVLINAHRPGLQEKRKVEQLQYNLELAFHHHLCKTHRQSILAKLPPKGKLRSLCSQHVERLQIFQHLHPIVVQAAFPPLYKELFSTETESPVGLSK
In short: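 Readout: reporter transcript induction (RT-PCR, fluorescent primer extension, capillary electrophoresis) after 24 h compound exposure of transiently transfected HepG2 cells carrying a RORg-Gal4 chimera and GAL4-UAS reporters; DMSO served as baseline, with increasing signal fitted.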

[7] = molecular target: Retinoic acid receptor RXR-alpha (Homo sapiens) (UniProt P19793); assay: ATG_RXRa_TRANS: Attagene TRANS-FACTORIAL HepG2 Assay for human Retinoid X Receptor alpha (RXRa) (AID 2283012; active = hit-call score of the fitted dose curve at least 0.9, where 1 is the maximum)
Retinoic acid receptor RXR-alpha (Homo sapiens), sequence (P19793 whole entry, looked up, the tested form may be a part): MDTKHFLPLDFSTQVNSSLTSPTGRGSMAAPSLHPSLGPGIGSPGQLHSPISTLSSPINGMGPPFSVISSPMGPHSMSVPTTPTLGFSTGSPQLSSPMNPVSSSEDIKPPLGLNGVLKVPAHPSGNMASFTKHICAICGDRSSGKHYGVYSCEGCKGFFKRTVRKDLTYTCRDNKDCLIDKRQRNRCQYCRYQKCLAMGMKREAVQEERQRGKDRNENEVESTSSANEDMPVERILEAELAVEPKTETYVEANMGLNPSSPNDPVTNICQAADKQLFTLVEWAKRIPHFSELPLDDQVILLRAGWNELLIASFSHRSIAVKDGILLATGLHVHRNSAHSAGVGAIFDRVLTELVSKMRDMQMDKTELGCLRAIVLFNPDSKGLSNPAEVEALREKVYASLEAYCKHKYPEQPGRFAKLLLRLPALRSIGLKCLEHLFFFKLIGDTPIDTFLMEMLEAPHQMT
In short: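 Chimeric NR-GAL4 trans-activation in HepG2, 24 h treatment; reporter transcripts quantified by fluorescence on capillary electrophoresis, analysed for upward change from DMSO.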

[8] = molecular target: human Retinoid X Receptor beta (RXRb), RXRB (gene 6257) (UniProt P28702); assay: ATG_RXRb_TRANS: Attagene TRANS-FACTORIAL HepG2 Assay for human Retinoid X Receptor beta (RXRb) (AID 2283013; active = hit-call score of the fitted dose curve at least 0.9, where 1 is the maximum)
human Retinoid X Receptor beta (RXRb), RXRB (gene 6257), sequence (P28702 whole entry, looked up, the tested form may be a part): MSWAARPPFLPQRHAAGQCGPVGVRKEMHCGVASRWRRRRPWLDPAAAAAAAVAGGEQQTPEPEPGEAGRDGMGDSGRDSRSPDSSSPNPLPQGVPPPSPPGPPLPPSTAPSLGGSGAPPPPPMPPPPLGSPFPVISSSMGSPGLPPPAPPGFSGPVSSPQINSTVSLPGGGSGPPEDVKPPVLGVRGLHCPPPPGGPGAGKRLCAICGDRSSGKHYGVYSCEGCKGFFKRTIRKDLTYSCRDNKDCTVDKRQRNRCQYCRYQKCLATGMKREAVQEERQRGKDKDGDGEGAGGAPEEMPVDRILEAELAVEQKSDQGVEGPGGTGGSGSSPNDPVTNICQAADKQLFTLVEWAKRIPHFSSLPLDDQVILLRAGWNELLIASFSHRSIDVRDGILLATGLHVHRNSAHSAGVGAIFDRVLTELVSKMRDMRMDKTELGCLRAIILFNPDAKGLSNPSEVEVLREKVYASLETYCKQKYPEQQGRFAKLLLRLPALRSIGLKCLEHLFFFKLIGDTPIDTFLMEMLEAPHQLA
In short: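 After a 24 h incubation with test chemical, transfected HepG2 cells carrying NR-Gal4 fusions and GAL4-UAS reporter transcription units yield RNA whose reporter cDNA is FAM-labelled, HpaI-cut and sized by capillary electrophoresis; increases over DMSO are scored.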

[9] = read-out: E-selectin (Homo sapiens) (UniProt P16581); assay: BSK_3C_Eselectin: BioMAP Diversity Plus: 3C Assay for Eselectin Biomarker Activity (AID 2283015); settings: primary human endothelial cells (HUVEC); actives raise or lower the signal
In short: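 Primary human umbilical vein endothelial cells (3C system) were dosed with chemical and cell-surface E-selectin measured by ELISA 24 h later. Bidirectional curve fitting used DMSO as negative control and baseline.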

[10] = read-out: Interleukin-1 alpha (IL1a), IL1A (gene 3552); assay: BSK_BE3C_IL1a: BioMAP Diversity Plus: BE3C Assay for Interleukin-1 alpha (IL1a) Biomarker Activity (AID 2283016); settings: primary human bronchial epithelial cells; actives raise or lower the signal
In short: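 Measured in human lung primary bronchial epithelial cells: IL-1a by ELISA at 24 h after dosing, with bidirectional fitting against DMSO.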

[11] = read-out: Monocyte Chemoattractant Protein-1 (MCP1), CCL2 (gene 6347); assay: BSK_3C_MCP1: BioMAP Diversity Plus: 3C Assay for Monocyte Chemoattractant Protein-1 (MCP1) Biomarker Activity (AID 2283017); settings: primary human endothelial cells (HUVEC); actives raise or lower the signal
In short: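 Primary human umbilical vein endothelial cells (3C system) were exposed to test chemical for 24 h, after which MCP-1 was quantified by ELISA. Activity was fitted bidirectionally against DMSO as negative control and baseline.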

[12] = read-out: Monocyte Chemoattractant Protein-1 (MCP1), CCL2 (gene 6347); assay: BSK_4H_MCP1: BioMAP Diversity Plus: 4H Assay for Monocyte Chemoattractant Protein-1 (MCP1) Biomarker Activity (AID 2283018); settings: primary human endothelial cells (HUVEC); actives raise or lower the signal
In short: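 Primary human umbilical vein endothelium is exposed to chemical for 24 h before MCP-1 is assayed by ELISA. Concentration-response fitted bidirectionally relative to DMSO.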

[13] = read-out: Human Leukocyte Antigen - DR isotype (HLADR), HLA-DRA (gene 3122); assay: BSK_3C_HLADR: BioMAP Diversity Plus: 3C Assay for Human Leukocyte Antigen - DR isotype (HLADR) Biomarker Activity (AID 2283019); settings: primary human endothelial cells (HUVEC); actives raise or lower the signal
In short: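 Primary human umbilical vein endothelial cells (3C system) were dosed with compound and cell-surface HLA-DR was quantified by ELISA at 24 h. Activity was fitted bidirectionally against DMSO as negative control and baseline.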

[14] = molecular target: Nuclear receptor subfamily 1 group I member 2 (Homo sapiens) (UniProt O75469); assay: ATG_PXR_TRANS: Attagene TRANS-FACTORIAL HepG2 Assay for human Pregnane X Receptor (PXR) (AID 2283008; active = hit-call score of the fitted dose curve at least 0.9, where 1 is the maximum)
Nuclear receptor subfamily 1 group I member 2 (Homo sapiens), sequence (O75469 whole entry, looked up, the tested form may be a part): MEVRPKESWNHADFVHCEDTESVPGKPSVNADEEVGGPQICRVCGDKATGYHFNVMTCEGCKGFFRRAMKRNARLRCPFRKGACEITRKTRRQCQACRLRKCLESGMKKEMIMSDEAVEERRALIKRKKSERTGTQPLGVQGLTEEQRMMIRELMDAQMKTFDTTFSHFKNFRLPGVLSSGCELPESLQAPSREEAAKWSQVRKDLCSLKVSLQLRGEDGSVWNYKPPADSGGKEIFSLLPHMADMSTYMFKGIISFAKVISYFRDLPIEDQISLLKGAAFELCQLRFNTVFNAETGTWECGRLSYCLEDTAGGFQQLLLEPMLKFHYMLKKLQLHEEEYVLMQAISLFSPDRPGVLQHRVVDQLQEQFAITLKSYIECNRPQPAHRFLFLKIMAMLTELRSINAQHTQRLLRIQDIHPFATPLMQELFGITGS
In short: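 Trans-factorial format: exogenous NR-Gal4 fusion activity, not endogenous factor, in transfected human HepG2 liver cells. After 24 h dosing, RNA isolated, reverse-transcribed, amplified and resolved by capillary electrophoresis; induction scored versus DMSO.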

[15] = molecular target: human Retinoic Acid Receptor gamma (RARg), RARG (gene 5916) (UniProt P13631); assay: ATG_RARg_TRANS: Attagene TRANS-FACTORIAL HepG2 Assay for human Retinoic Acid Receptor gamma (RARg) (AID 2283009; active = hit-call score of the fitted dose curve at least 0.9, where 1 is the maximum)
human Retinoic Acid Receptor gamma (RARg), RARG (gene 5916), sequence (P13631 whole entry, looked up, the tested form may be a part): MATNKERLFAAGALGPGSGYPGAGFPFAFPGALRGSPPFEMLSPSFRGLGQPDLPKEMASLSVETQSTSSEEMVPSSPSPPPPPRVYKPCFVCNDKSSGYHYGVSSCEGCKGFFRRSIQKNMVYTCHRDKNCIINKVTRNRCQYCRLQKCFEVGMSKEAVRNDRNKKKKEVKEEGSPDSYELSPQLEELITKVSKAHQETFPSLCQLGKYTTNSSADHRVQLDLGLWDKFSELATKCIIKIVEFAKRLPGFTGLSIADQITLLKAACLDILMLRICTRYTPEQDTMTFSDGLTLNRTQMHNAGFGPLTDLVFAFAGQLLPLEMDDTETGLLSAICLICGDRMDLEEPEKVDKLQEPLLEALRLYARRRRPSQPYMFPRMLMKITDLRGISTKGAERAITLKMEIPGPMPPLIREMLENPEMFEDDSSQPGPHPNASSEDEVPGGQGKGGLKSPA
In short: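 Gain-of-signal relative to DMSO is reported from fluorescent capillary electrophoresis of RT-PCR reporter products. These came from HepG2 cells expressing transfected RARg-GAL4 chimeras with UAS reporters, harvested 24 h after dosing.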

[16] = molecular target: human Retinoic Acid Receptor beta (RARb), RARB (gene 5915) (UniProt P10826); assay: ATG_RARb_TRANS: Attagene TRANS-FACTORIAL HepG2 Assay for human Retinoic Acid Receptor beta (AID 2283004; active = hit-call score of the fitted dose curve at least 0.9, where 1 is the maximum)
human Retinoic Acid Receptor beta (RARb), RARB (gene 5915), sequence (P10826 whole entry, looked up, the tested form may be a part): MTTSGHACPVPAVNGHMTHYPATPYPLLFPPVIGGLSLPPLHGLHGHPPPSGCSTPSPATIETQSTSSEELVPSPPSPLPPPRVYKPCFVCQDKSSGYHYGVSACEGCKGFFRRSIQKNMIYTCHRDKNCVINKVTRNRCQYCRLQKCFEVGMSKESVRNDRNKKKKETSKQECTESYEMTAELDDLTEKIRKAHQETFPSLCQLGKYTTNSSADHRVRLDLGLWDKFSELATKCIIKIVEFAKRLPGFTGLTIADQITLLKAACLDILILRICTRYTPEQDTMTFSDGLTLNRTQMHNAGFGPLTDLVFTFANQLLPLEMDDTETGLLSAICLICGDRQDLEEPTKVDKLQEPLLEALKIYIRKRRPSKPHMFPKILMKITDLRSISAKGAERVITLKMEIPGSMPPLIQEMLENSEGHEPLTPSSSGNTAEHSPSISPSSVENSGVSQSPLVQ
In short: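 HepG2 cells transiently transfected with multiplexed GAL4-UAS reporter units expressing chimeric NR–Gal4 fusions; 24 h compound exposure. Reporter mRNA quantified by RT-PCR, 6-FAM labelling, HpaI digestion and capillary electrophoresis; gain-of-signal fitted against DMSO baseline.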

[17] = molecular target: human Thyroid Receptor alpha (THRa1), THRA (gene 7067) (UniProt P10827); assay: ATG_THRa1_TRANS: Attagene TRANS-FACTORIAL HepG2 Assay for human Thyroid Receptor alpha (THRa1) (AID 2283014; active = hit-call score of the fitted dose curve at least 0.9, where 1 is the maximum)
human Thyroid Receptor alpha (THRa1), THRA (gene 7067), sequence (P10827 whole entry, looked up, the tested form may be a part): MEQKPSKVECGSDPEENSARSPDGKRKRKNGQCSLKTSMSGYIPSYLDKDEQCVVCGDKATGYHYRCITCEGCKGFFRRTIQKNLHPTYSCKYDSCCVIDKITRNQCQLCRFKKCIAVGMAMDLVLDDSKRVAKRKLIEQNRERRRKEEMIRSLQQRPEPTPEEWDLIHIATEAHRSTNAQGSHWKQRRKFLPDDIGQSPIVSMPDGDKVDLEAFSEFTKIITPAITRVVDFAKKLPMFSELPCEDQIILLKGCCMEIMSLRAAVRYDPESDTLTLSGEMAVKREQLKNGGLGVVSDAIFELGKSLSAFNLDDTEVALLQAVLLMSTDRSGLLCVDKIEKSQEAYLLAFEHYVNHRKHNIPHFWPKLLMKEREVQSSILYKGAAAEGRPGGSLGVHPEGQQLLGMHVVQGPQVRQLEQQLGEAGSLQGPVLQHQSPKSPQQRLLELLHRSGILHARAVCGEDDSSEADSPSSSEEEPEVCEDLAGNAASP
In short: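 HepG2 cells transiently transfected with multiplexed GAL4-UAS reporter units for exogenous chimeric THRa1-Gal4; reporter mRNA measured 24 h after dosing by RT-PCR, 6-FAM labelling, HpaI digestion and capillary electrophoresis. Gain-of-signal fitted versus DMSO baseline.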

[18] = molecular target: Peroxisome proliferator-activated receptor gamma (Homo sapiens) (UniProt P37231); assay: ATG_PPARg_TRANS: Attagene TRANS-FACTORIAL HepG2 Assay for human Peroxisome Proliferator-activated Receptor-gamma (PPARg) (AID 2283007; active = hit-call score of the fitted dose curve at least 0.9, where 1 is the maximum)
In short: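 After 24 h of chemical exposure, transfected HepG2 cells carrying PPARγ-Gal4 chimera reporter constructs are lysed for RNA. Reporter transcripts are measured by RT-PCR and capillary electrophoresis with fluorescent labelling, and gain of signal is fitted versus DMSO.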

[19] = molecular target: human Peroxisome Proliferator-activated Receptor alpha (PPARa), PPARA (gene 5465) (UniProt Q07869); assay: ATG_PPARa_TRANS: Attagene TRANS-FACTORIAL HepG2 Assay for human Peroxisome Proliferator-activated Receptor alpha (PPARa) (AID 2283001; active = hit-call score of the fitted dose curve at least 0.9, where 1 is the maximum)
In short: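 Transient HepG2 transfection, GAL4-UAS reporters, NR-Gal4 chimeras; 24 h compound exposure. Readout: reporter transcripts by RT-PCR, 6-FAM primer extension, HpaI digest, capillary electrophoresis. Positive direction vs DMSO baseline.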

[20] = molecular target: Retinoic acid receptor alpha (Homo sapiens) (UniProt P10276); assay: ATG_RARa_TRANS: Attagene TRANS-FACTORIAL HepG2 Assay for human Retinoic Acid Receptor alpha (RARa) (AID 2283005; active = hit-call score of the fitted dose curve at least 0.9, where 1 is the maximum)
In short: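 HepG2 transiently transfected with multiplex GAL4-UAS reporter units including a human RARa–GAL4 chimera; 24 h compound exposure. Reporter mRNA quantified by RT-PCR, 6-FAM labeling and capillary electrophoresis; gain of signal versus DMSO.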

Measured: AC50

E-selectin (Homo sapiens), sequence (P16581 whole entry, looked up): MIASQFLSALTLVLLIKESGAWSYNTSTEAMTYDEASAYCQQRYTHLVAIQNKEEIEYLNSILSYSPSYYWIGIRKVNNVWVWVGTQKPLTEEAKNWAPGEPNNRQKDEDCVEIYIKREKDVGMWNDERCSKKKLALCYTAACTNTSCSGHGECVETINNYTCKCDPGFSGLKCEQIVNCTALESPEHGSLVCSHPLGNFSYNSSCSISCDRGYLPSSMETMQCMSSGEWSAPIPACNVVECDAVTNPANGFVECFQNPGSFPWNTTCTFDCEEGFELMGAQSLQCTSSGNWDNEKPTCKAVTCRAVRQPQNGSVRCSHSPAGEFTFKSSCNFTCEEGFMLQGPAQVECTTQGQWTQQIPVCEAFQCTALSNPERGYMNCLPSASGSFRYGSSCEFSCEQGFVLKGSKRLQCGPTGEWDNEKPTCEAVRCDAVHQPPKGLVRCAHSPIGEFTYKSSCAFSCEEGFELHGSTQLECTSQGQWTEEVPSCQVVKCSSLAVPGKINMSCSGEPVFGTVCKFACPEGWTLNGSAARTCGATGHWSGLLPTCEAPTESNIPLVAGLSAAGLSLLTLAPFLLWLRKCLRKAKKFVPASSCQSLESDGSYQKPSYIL

COc1cc(C=O)ccc1O
inactive: [1] | [2] | [3] | [4] | [5] | [6] | [7] | [8] | [9] | [10] | [11] | [12] | [13]

NS(=O)(=O)c1cc2c(cc1Cl)NCNS2(=O)=O
inactive: [1] | [3] | [4] | [14] | [6] | [7] | [8] | [9] | [10] | [11] | [12] | [13]

Cc1ccc(Cl)cc1
inactive: [1] | [2] | [3] | [4] | [14] | [7] | [9] | [10] | [11] | [12] | [13]

COc1ccc(S(=O)(=O)N2C(=O)[C@@](c3ccccc3OC)(N3C[C@H](O)C[C@H]3C(=O)N(C)C)c3cc(Cl)ccc32)c(OC)c1
active: [4] 28.7 µM | [14] 0.038 µM | [11] 20 µM | [13] 32.6 µM
inactive: [1] | [2] | [3] | [15] | [9] | [10] | [12]

NCC1(Cc2noc(=O)[nH]2)CCCCC1
inactive: [1] | [3] | [16] | [4] | [14] | [5] | [6] | [7] | [9] | [10] | [11] | [12] | [13]

Nc1ccc2c(c1)C(=O)c1ccccc1C2=O
inactive: [1] | [3] | [16] | [4] | [14] | [6] | [7] | [8] | [17] | [9] | [10] | [11] | [12] | [13]

CNC(=O)[C@H]1O[C@@H](n2cnc3c(NCc4cc(Cl)ccc4OCc4cc(C)no4)ncnc32)[C@H](O)[C@@H]1N
inactive: [1] | [2] | [3] | [4] | [14] | [6] | [8] | [9] | [10] | [11] | [12] | [13]

O=C(N[C@@H](Cc1ccccc1)[C@@H](O)C(=O)N1C[C@@H](O)[C@@H](O)C1)c1cc2cc(Cl)ccc2[nH]1
inactive: [1] | [2] | [3] | [4] | [14] | [5] | [6] | [7] | [9] | [10] | [11] | [12] | [13]

COCCOCCOC
inactive: [1] | [3] | [16] | [4] | [5] | [17] | [9] | [10] | [11] | [12] | [13]

Cc1cccc(Nc2cc(Cl)nc(SCC(=O)O)n2)c1C
inactive: [1] | [3] | [16] | [4] | [9] | [10] | [11] | [12] | [13]
active: [14] 21 µM

CN[C@H]1CC[C@@H](c2ccc(Cl)c(Cl)c2)c2ccc(S(N)(=O)=O)cc21
inactive: [2] | [14]
active: [1] 15.2 µM | [3] 30.9 µM | [4] 6.14 µM | [9] 30.6 µM | [10] 30.3 µM | [11] 27.5 µM | [12] 20 µM | [13] 14.7 µM

COc1cc(S(=O)(=O)O)c(C)cc1N=Nc1c(O)ccc2cc(S(=O)(=O)O)ccc12
inactive: [1] | [2] | [3] | [4] | [6] | [7] | [9] | [10] | [11] | [12] | [13]

COc1cccc2c1C(=O)c1c(O)c3c(c(O)c1C2=O)C[C@@](O)(C(=O)CO)C[C@@H]3O[C@H]1C[C@H](N)[C@H](O)[C@H](C)O1
inactive: [2] | [18] | [14] | [15] | [7]
active: [8] 0.0616 µM | [17] 32.9 µM

COc1cc(/C=C/C(=O)CC(=O)/C=C/c2ccc(O)c(OC)c2)ccc1O
inactive: [19] | [2] | [20] | [14] | [15] | [7]

CCOC(=O)CCC(=O)OCC
inactive: [1] | [3] | [16] | [4] | [15] | [5] | [7] | [9] | [10] | [11] | [12] | [13]

Cc1nc(C)nc(N2C[C@@H](C)N(c3ccnc([C@@H](C)O)n3)[C@@H](C)C2)n1
active: [14] 82.4 µM
inactive: [1] | [3] | [4] | [15] | [7] | [9] | [10] | [11] | [12] | [13]
